Our source for the activity, negative = inhibition and Potency values is PubChem BioAssay (NCATS).

Records with an inconclusive call do not appear. A number with no mark means an inactive call. Active and inactive are the calls of the source. Calls come from the whole dose curve; as a rule, active = well fitted inhibition curve with a large enough effect; inconclusive = small, poorly fitted or top-dose-only effect; inactive = flat fitted curve, though single readings scatter.

Assay [1] can be described thus: qHTS profiling for inhibitors of Plasmodium falciparum proliferation (AID 504749).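 For activity, negative = inhibition: 0% = DMSO vehicle and full inhibition = artemisinin control.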 For all read-outs here: nearly all actives have a fitted effect of over 60% in size. Particulars: P. falciparum in erythrocytes, SYBR Green DNA, 72 h; for activity, negative = inhibition: at 28.7 µM (top of the series). The gist of the method: (§1)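 In a 72 h erythrocytic culture (37 C, humidified, 5% CO2) at 2.5% hematocrit and 0.3% starting parasitemia, compounds were tested; SYBR Green I in detergent lysis buffer stained parasite DNA overnight.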

The test system of assay [2] is 3D7. Described as above. To be noted: P. falciparum in erythrocytes, SYBR Green DNA, 72 h; series mostly up to 28.7 µM. The method, boiled down:
as §1

In assay [3] the test system is 7G8. The assay is described as above. To be noted: P. falciparum in erythrocytes, SYBR Green DNA, 72 h; series mostly up to 28.7 µM. The gist of the method: as §1
The test system of assay [4] is AA1029. The assay is described as above. To be noted: P. falciparum in erythrocytes, SYBR Green DNA, 72 h; series mostly up to 28.7 µM. The gist of the method:
as §1

Assay [5] relates to AS120. Described as above. Particulars: P. falciparum in erythrocytes, SYBR Green DNA, 72 h; series mostly up to 28.7 µM. The gist of the method:
as §1

Assay [6] has as its system ATS189. Described as above. Particulars: P. falciparum in erythrocytes, SYBR Green DNA, 72 h; series mostly up to 28.7 µM. The method, boiled down:
as §1
Potency is the fitted concentration of half-maximal effect.

Consider `O=c1[nH]c2cc(C(F)(F)F)c(N3CCOCC3)cc2n(CP(=O)(O)O)c1=O`, for which the activity, negative = inhibition in assay [1] (parasite line A) is 11.3%; in assay [1] (parasite line B), -0.254%. For the same compound, the Potency entry in assay [2], in assay [3], in assay [4], in assay [5] and in assay [6] was “inactive” in each case.

For the compound `CCc1nnc(NS(=O)(=O)c2ccc(N)cc2)s1`, the activity, negative = inhibition in assay [1] (parasite line A) is 10.2%; in assay [1] (parasite line B), 10.5%. The Potency entry in assay [2], in assay [3], in assay [4], in assay [5] and in assay [6] was “inactive” each time.

Turning to `O=C(O)Cc1ccc(CCNS(=O)(=O)c2ccc(Cl)cc2)cc1`, the activity, negative = inhibition is 5.99% in assay [1] (parasite line A) and -5.95% in assay [1] (parasite line B). The Potency entry in assay [2], in assay [3], in assay [4], in assay [5] and in assay [6] was “inactive” throughout.

For `Cc1cc(NC(=O)C2=C(O)c3ccccc3S(=O)(=O)N2C)no1`, the activity, negative = inhibition is 12.7% in assay [1] (parasite line A) and -1.12% in assay [1] (parasite line B). In addition, the Potency entry in assay [2], in assay [3], in assay [4], in assay [5] and in assay [6] was “inactive” throughout.

Regarding `NNC(=O)CP(=O)(c1ccccc1)c1ccccc1`, the values for the activity, negative = inhibition in assay [1] (parasite line A) and in assay [1] (parasite line B) were 8.38% and 6.41%, respectively. Further, the Potency entry in assay [2], in assay [3], in assay [4], in assay [5] and in assay [6] was “inactive” in each case.

With `O=C(O)Cn1c(C(=O)Nc2nc(-c3ccccc3Cl)cs2)cc2ccccc21`, the activity, negative = inhibition in assay [1] (parasite line A) is 10.1%; in assay [1] (parasite line B), 5.81%. The Potency entry in assay [2], in assay [3], in assay [4], in assay [5] and in assay [6] was “inactive” in each case.

For `O=C(NCN1CCOCC1)c1cnccn1`, the activity, negative = inhibition in assay [1] (parasite line A) was -8.14%; in assay [1] (parasite line B), 11.7%. The Potency result in assay [2], in assay [3], in assay [4], in assay [5] and in assay [6] was “inactive” throughout.

On to `Cc1ccc(S(=O)(=O)NC(=O)NC2CCCCCCC2)cc1`, for which the activity, negative = inhibition in assay [1] (parasite line A) is 11.2%; in assay [1] (parasite line B), 10.7%. Moreover, the Potency result in assay [2], in assay [3], in assay [4], in assay [5] and in assay [6] was “inactive” throughout.

For the compound `COc1ccc(Cc2cnc(N)nc2N)cc1OC`, the Potency in assay [1] (parasite line A) is 3.55 µM (active); in assay [1] (parasite line B), 8.91 µM (active); in assay [2], 7.08 µM (active). The Potency result in assay [3], in assay [4], in assay [5] and in assay [6] was “inactive” throughout.

Consider `Cc1c(C(=O)NCCO)[n+](=O)c2ccccc2n1[O-]`, for which the activity, negative = inhibition in assay [1] (parasite line A) was 8.49%; in assay [1] (parasite line B), -1.36%. Also, the Potency entry in assay [2], in assay [3], in assay [4], in assay [5] and in assay [6] was “inactive” each time.

For `Cn1c([N+](=O)[O-])cnc1COC(N)=O`, the values for the activity, negative = inhibition in assay [1] (parasite line A) and in assay [1] (parasite line B) were 5.14% and 3.75%, respectively. The Potency entry in assay [2], in assay [3], in assay [4], in assay [5] and in assay [6] was “inactive” throughout.

As for `Nc1ncnc2c1ncn2[C@@H]1O[C@H](COP(=O)(O)O)[C@@H](O)[C@H]1O`, the activity, negative = inhibition in assay [1] (parasite line A) is -10.7%; in assay [1] (parasite line B), 4.33%. Moreover, the Potency entry in assay [2], in assay [3], in assay [4], in assay [5] and in assay [6] was “inactive” each time.

For `CCN(CC)CC1CCCCN1CC(=O)N1c2ccccc2C(=O)Nc2cccnc21` (stereo not given), the activity, negative = inhibition in assay [1] (parasite line A) was 6.16%; in assay [1] (parasite line B), 1.05%. Besides, the Potency entry in assay [2], in assay [3], in assay [4], in assay [5] and in assay [6] was “inactive” each time.

Consider `O=C(O)c1ccccc1C(=O)Nc1ccc(S(=O)(=O)Nc2nccs2)cc1`, for which the results for the activity, negative = inhibition in assay [1] (parasite line A) and in assay [1] (parasite line B) were 16.3% and 12.3%, respectively. The Potency entry in assay [2], in assay [3], in assay [4], in assay [5] and in assay [6] was “inactive” in each case.

Regarding `Cc1c(NC(C)C)c(=O)n(-c2ccccc2)n1C`, the activity, negative = inhibition was 8.37% in assay [1] (parasite line A) and 23.5% in assay [1] (parasite line B). Moreover, the Potency entry in assay [2], in assay [3], in assay [4], in assay [5] and in assay [6] was “inactive” each time.
